# Assay results: PubChem BioAssay
# Target: Torsin-1A-interacting protein 1 (Homo sapiens) (UniProt Q5JTV8)
# Assay: LAP1 binders from COS7 cell lysate, primary screen, small-molecule microarray, 635/667 nm fluorescence (AID 1116)
# Conditions: COS7-hLAP1 lysate binding, 635 nm fluorescence, higher = more signal
# Chain of Torsin-1A-interacting protein 1 (Homo sapiens) (Q5JTV8 whole entry, looked up): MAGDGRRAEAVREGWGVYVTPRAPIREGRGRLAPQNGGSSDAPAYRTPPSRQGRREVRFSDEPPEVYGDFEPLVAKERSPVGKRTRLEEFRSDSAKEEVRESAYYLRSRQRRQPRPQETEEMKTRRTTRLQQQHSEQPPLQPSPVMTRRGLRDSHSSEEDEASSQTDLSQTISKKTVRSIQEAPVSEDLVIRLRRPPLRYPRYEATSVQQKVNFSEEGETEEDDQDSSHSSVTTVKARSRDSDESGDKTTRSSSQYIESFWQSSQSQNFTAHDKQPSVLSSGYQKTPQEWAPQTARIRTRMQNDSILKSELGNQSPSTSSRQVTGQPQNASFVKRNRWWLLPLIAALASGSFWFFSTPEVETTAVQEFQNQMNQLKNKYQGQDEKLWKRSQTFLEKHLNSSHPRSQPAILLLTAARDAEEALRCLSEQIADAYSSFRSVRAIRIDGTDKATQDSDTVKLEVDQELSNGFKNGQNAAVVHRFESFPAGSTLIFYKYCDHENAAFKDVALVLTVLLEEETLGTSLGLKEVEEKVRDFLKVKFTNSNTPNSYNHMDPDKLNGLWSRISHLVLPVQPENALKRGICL
row,Structure (SMILES),composite z-score
1,CCOC(=O)C[C@H]1[C@H](OC(=O)c2ccccc2-c2ccccc2)[C@@H](NC(=O)c2ccc(-c3ccccc3)cc2)c2cc(OCCCO)ccc2N1C(=O)c1ccc2ccccc2n1,-0.0823
2,C=CCC(OC(C)=O)[C@@H]1[C@@H](N(Cc2ccc(-c3ccccc3)cc2)C(=O)Cc2ccc(F)cc2)c2cc(OCCCO)ccc2N1C(=O)Cc1ccc(OC)cc1 (stereo not given in full),-0.002
3,O=C(NCC(F)(F)F)[C@@H]1c2ccccc2C(=O)N(Cc2ccc(OC(F)(F)F)cc2)[C@H]1c1ccc(CO)cc1,0.148
4,COC(=O)CCCCCCC(=O)Nc1ccc(NC(=O)CCCC[P+](c2ccccc2)(c2ccccc2)c2ccccc2)cc1,0.533
5,CCCCCCc1nc(C2CC2)cc2c1[Si](C(C)C)(C(C)C)OC2,-0.476
6,O=C1O[C@H](c2ccccc2)[C@H](c2ccccc2)N2[C@H]1[C@@H](C(=O)Nc1nc3ccccc3s1)[C@]1(C(=O)Nc3ccccc31)[C@H]2c1ccc(OCCO)cc1,0.442
7,C=C(/C(=C/C[C@H](OC(=O)c1ccncc1)c1ccc(CO)o1)c1cc(C(=O)OC)ccc1OC)C(C)C,0.602
8,CN(C)C(=O)[C@@]1(CCS(=O)(=O)c2ccccc2)N=C(c2ccc(OCCCO)cc2)O[C@H]1c1ccccc1,1.84
9,O=C1OCCC/C=C\[C@H]2OC34C=CCN(CCN5CCOCC5)C(=O)[C@H]3N(CCCCCCO)C(=O)[C@@H]4C12 (stereo not given in full),1.52
10,O=C1C2C=CC(C(O)c3ccc(Br)cc3)N(Nc3ccccc3F)C2C(=O)N1c1ccccc1 (stereo not given),-0.147
11,CCCCC(=C=CC[C@@H](O)c1ccccc1OCCO)C[C@@H](O)COCc1ccccc1,0.694
12,O=C1O[C@@H](c2ccccc2)[C@@H](c2ccccc2)N2[C@@H](c3ccc(O)cc3)[C@]3(C(=O)Nc4ccc(C#CC5=CCCCC5)cc43)[C@@H](C(=O)NC[C@H](O)c3ccccc3)[C@H]12,1.52
13,NC(=O)NCC#Cc1ccc2c(c1)[C@]1(C(=O)N2)[C@H](C(=O)NC[C@H](O)c2ccccc2)[C@H]2C(=O)O[C@H](c3ccccc3)[C@H](c3ccccc3)N2[C@@H]1c1ccc(OCCO)cc1,0.863
14,CC(C)N1CC=CC23O[C@@H]4C=CCOC(=O)[C@@H]4[C@H]2C(=O)N(CCCO)[C@@H]3C1=O (stereo not given in full),1.47
15,N#Cc1ccc(C(O)C2C=CC3C(=O)N(c4ccccc4)C(=O)C3N2Nc2ccccc2)cc1 (stereo not given),0.747
16,CCCCN1CC=CC23O[C@@H]4/C=C\CCC(C)OC(=O)C4[C@H]2C(=O)N(C(CO)C(C)C)[C@@H]3C1=O (stereo not given in full),1.36
17,C=CCN1Cc2ccccc2[C@H]2OC(c3ccc(OCCCO)cc3)=N[C@@]2(CC=C)C1=O,-0.0689
18,CC(CO)N1C(=O)[C@@H]2[C@H]3C(=O)OCC=C[C@H]3OC23C=CCN(CCN2CCOCC2)C(=O)[C@@H]13 (stereo not given in full),-0.469

row,Structure (SMILES),composite z-score
1,CCCCCCc1nc(-c2cc(C)c(OC)c(C)c2)c(C)c2c1[Si](C(C)C)(C(C)C)OC2,-0.116
2,C=C(COC)/C(=C/C[C@H](OC(=O)c1ccncc1)c1ccccc1OCCO)c1cnc2ccccc2c1,0.0493
3,CO[C@H]1O[C@H](CO)[C@@H](OC(=O)Nc2ccc3c(c2)OCO3)[C@H](OC(=O)c2cc3ccccc3[nH]2)[C@H]1OC(=O)c1cc2ccccc2[nH]1,0.0724
4,O=C1N(Cc2ccccc2)c2ccccc2[C@@H]2OC(c3ccc(OCCCO)cc3)=N[C@]12Cc1ccccc1,0.685
5,CCOC(=O)c1ccc(NC(=O)O[C@H]2[C@H](OC(=O)Nc3ccc4c(c3)OCO4)[C@@H](OC(=O)Nc3ccc4c(c3)OCO4)[C@@H](OC)O[C@@H]2CO)cc1,1.52
6,C=CCC(OC(C)=O)[C@@H]1[C@@H](N(Cc2cccc3ccccc23)C(=O)Cc2ccc(OC)cc2)c2cc(OCCCO)ccc2N1C(=O)c1ccc2ccccc2n1 (stereo not given in full),0.307
7,COCCCNC(=O)[C@@]1(Cc2ccccc2CN=[N+]=[N-])N=C(c2ccc(OCCCO)cc2)O[C@H]1c1ccccc1,1.62
8,COC(=O)[C@@]1(Cc2ccccc2)[C@H]2c3cc(C(=O)N(C)C)n(CCc4ccc(O)c(OC)c4)c3C[C@H]2CN1C(=O)c1ccccc1,0.279
9,CN1C(=O)C2C=CC(C(O)COCc3ccccc3)N(N(c3ccccc3)c3ccccc3)C2C1=O (stereo not given),0.454
10,CC(c1ccccc1)C(O)C1C=CC2C(=O)N(c3ccccc3)C(=O)C2N1Nc1ccc([N+](=O)[O-])cc1 (stereo not given),0.464
11,[N-]=[N+]=NCc1ccccc1[C@H]1OC(c2ccc(OCCCO)cc2)=N[C@@]1(CCS(=O)(=O)c1ccccc1)C(=O)N1CCCCC1,1.22
12,[N-]=[N+]=Nc1ccccc1C[C@]1(C(N)=O)N=C(c2ccc(OCCCO)cc2)O[C@H]1c1ccccc1N=[N+]=[N-],0.776
13,COc1cc(CO)cc(I)c1O[C@H]1C=C(C(=O)NCCO)C[C@@H](NCc2ccc(F)cc2)[C@@H]1O,0.0217
14,CCCC[C@@H]1C[C@H]1[C@@H](NC(=O)c1cccs1)c1ccc(C(F)(F)F)cc1,-0.515
15,COCCOC(=O)N1C(=O)[C@@]2(c3cc(C#CC4=CCCCC4)ccc31)[C@H](C(N)=O)[C@H]1C(=O)O[C@H](c3ccccc3)[C@H](c3ccccc3)N1[C@@H]2c1ccccc1OCCO,1.25
16,O=C1OCCC=C[C@H]2OC34C=CCN(Cn5nnc6ccccc65)C(=O)[C@H]3N(CCCCCCO)C(=O)[C@@H]4C12 (stereo not given in full),-0.0637
17,Cc1ccc(S[C@]2(C(=O)O)CC(=O)N(Cc3cc(C(F)(F)F)cc(C(F)(F)F)c3)[C@@H]2c2ccc(CO)cc2)cc1,-0.155
